FLuc counter: inhibits or activates purified firefly luciferase, miR-21 counter-screen. Potency, µM (top dose mostly 57.5 µM), inactives show at the top dose activity change, negative = inhibition, usual class: inhibitors. 360,000 tested, 6.9% active. P08659. purified FLuc, Km substrates, luminescence inhibition;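 also: plate controls were vehicle for no effect and reference inhibitor for full effect; nearly all actives have a fitted effect of over 55% in size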
Target sequence (P08659 whole entry, looked up): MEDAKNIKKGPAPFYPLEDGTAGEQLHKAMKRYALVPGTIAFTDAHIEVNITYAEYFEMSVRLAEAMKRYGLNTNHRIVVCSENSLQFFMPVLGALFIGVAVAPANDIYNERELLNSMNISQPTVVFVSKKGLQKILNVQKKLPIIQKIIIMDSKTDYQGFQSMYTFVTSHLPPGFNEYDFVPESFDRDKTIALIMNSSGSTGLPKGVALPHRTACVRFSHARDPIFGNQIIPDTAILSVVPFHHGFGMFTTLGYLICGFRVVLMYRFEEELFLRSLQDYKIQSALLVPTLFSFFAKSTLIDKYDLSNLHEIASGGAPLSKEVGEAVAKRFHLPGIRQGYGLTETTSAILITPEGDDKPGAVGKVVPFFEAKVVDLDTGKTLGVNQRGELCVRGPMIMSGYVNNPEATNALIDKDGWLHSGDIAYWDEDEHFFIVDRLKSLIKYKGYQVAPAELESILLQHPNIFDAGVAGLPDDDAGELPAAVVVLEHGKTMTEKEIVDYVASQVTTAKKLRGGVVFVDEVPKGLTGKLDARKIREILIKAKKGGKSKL
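Biochemical qHTS of compounds, final roughly 60 µM downward over six points, against 10 nM purified firefly luciferase using Km concentrations of substrates (10 uM D-luciferin, 10 uM ATP) in Tris acetate pH 7.5 buffer; luminescence output.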
ELG1 genotoxic: induces genotoxicity in HEK293T cells with luciferase-tagged ELG1. HEK293T ELG1-luciferase reporter, luminescence, 16 h. Potency, µM (doses to about 46 µM), for inactives: at the highest dose activity change, positive = activation, hits mostly activators. 330,000 tested, 1.3% active; also: % of control where 0% means no effect; nearly all actives have a fitted effect of over 60% in size
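After overnight (16 hr) compound treatment at 37 °C, ELG1-luciferase HEK293T cells were lysed with ONE-Glo; luminescence quantified 30 min later at room temperature.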
ELG1 repair inh: blocks ELG1-dependent DNA repair in HEK293T cells | AID 504467 | 330,000 tested, 2.3% active | HEK293T ELG1-luciferase reporter, luminescence, 16 h; DNA damage induced by 5-fluorouridine | Potency, µM (highest dose often 46.1 µM), for the others: at the highest dose activity change, negative = inhibition, actives largely listed as inhibitors; also: % is scaled to controls: 0 for no effect and ±100 for the full control effect; nearly all actives have a fitted effect of over 55% in size
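HEK293T cells expressing luciferase-tagged ELG1 (2,000/well) received 5-Fluorouridine plus compound or DMSO for 16 hr at 37 °C. Luciferase was read by ONE-Glo luminescence after 30 min at room temperature.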
Rab9 prom act: activates the Rab9 promoter; Huh7 Rab9 promoter-luciferase reporter, luminescence, 24 h; Potency, µM (series often up to 9.22 µM), without a hit: at the top dose activation, negative = inhibition, actives largely listed as activators; 320,000 tested, 2.8% active; AID 485297; also: % of control where 0% means no effect; nearly all actives have a fitted effect of over 60% in size
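Huh7 reporter line, Rab9 promoter upstream of luciferase. Compound exposure 24 h at 37 °C in reduced-serum medium with 10% FBS. Read-out: luminescence.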
SMN2 splice up: enhancers of SMN2 splice variant expression; HEK293 SMN2-luciferase splicing reporter, luminescence, 30-36 h; AID 1458; 210,000 tested, 2.8% active; Potency, µM (top dose mostly 46.1 µM), without a hit: at the highest dose activity change, positive = activation, hits mostly activators; also: % of control where 0% means no effect; nearly all actives have a fitted effect of over 55% in size
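qHTS luciferase splicing reporter: luminescence rises when SMN2 exon 7 is included in transfected HEK293 cells. Compound exposure lasted 30-36 h at 37C, with 4.5 mM final sodium butyrate as control, followed by a ONE-Glo read.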
NPC1 promoter act: NPC1 promoter activation | Huh7 NPC1 promoter luciferase reporter, 24 h | 320,000 tested, 2.4% active | Potency, µM (series often up to 9.22 µM), inactives show top-dose activation, most hits filed as activators; also: % of control where 0% means no effect; nearly all actives have a fitted effect of over 60% in size
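Stable NPC1-promoter luciferase Huh7 line; cpd (DMSO) 24 h, 37 °C, 5% CO2; Amplite luciferase reagent 10 min RT; luminescence readout. qHTS format.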
An asterisk follows results filed as active; ? = inconclusive; . = not tested or not shown; [ ] = another dose, or the depositor's remark. The list is not random: actives were taken first. Their share in the collection is about 9.4%. Calls follow the shape of the dose curve; as a rule, active = well fitted curve in the direction sought with a large enough effect; inconclusive = small, poorly fitted or top-dose-only effect, or another doubt; inactive = no such curve, though single readings can be large; an effect the other way counts as inactive or inconclusive. Potency is read from the fitted curve at half-maximal effect.

SMILES	FLuc counter	ELG1 genotoxic	ELG1 repair inh	Rab9 prom act	SMN2 splice up	NPC1 promoter act
COc1ccc(NC(=O)CNC(=O)Cn2c(C)cc3ccccc3c2=O)cc1OC	2%	-14%	8.2µM*	1%	-58%	-7%
COc1ccc(NC(=O)Nc2sc3nc4n(c(=O)c3c2C)CCC(C)CC4)cc1OC (stereo not given)	3%	.	.	.	-8%	.
CCc1nc(Nc2ccc(F)c(Cl)c2)c2c3c(sc2n1)CCCC3	-2%	.	.	.	-18%	.
COc1ccccc1/C=C/C(=O)Nc1ccc2c(c1)CCC2	4.3µM*	?	?	1.8µM*	13µM*	3.2µM*
CS(=O)(=O)N1N=C(c2ccc(Br)cc2)CC1c1cccs1 (stereo not given)	15µM*	?	?	?	29%	?
CC(C(=O)N1CCCCC1)n1sc2ccccc2c1=O (stereo not given)	24µM*	?	?	?	?	?
CCC(C(=O)O)n1nnc(-c2ccc(-c3ccc(OC)cc3)cc2)n1 (stereo not given)	9.5µM*	?	?	22%	?	26%
CN(C)c1nc(OCCNC(=O)COc2ccc(Cl)cc2Cl)nc(N(C)C)n1	-2%	-9%	21µM*	1%	-8%	3%
COc1ccccc1CCNC(=O)C(=O)NCC(c1cccnc1)N1CCN(c2ccccc2)CC1 (stereo not given)	2%	.	.	.	.	.
Cc1c(Cl)cccc1NC(=O)c1cccc(NC(=O)CCC(=O)O)c1	1%	2%	?	-3%	-9%	1%
Cc1cc(C(=O)N/N=C/c2ccc(O)c(O)c2O)c(C)n1-c1ccccc1	11µM*	-5%	?	-3%	-38%	0%
CCSc1nsc(NC(=O)Nc2cccc(F)c2)n1	19µM*	-1%	?	-23%	.	-7%
Cc1ccc(O)c(C=Nc2ccc3[nH]ncc3c2)c1	19µM*	-3%	-3%	-6%	23%	5%
CCOC(=O)c1csc(NC(C)=O)n1	0%	7%	?	4%	28%	14%
Cc1csc2c(N3CCN(S(=O)(=O)c4ccc(Cl)cc4)CC3)ncnc12	1%	-1%	-7%	-6%	.	-2%
Cc1cc2c(cc1S(=O)(=O)CCC(=O)N1CCCC(C)C1)OCC(=O)N2 (stereo not given)	-3%	.	.	.	.	.
N#C/C(=N\Nc1ccccc1)C(=N)N1CCOCC1	?	1%	?	5%	76%	5%
CCCC[C@]12Cc3cc(C#N)ccc3C(O1)c1c(c3cc(F)ccc3oc1=O)O2	0%[11.5 µM]	.	.	-13%[1.84 µM]	.	0%[1.84 µM]
Cn1c(/C=C/c2ccc(Cl)cc2)nc2ccccc2c1=O	3.8µM*	?	?	2.8µM*	.	4µM*
COc1ccc(/C=N/NC(=O)C2COc3ccccc3O2)cc1OC (stereo not given)	19µM*	7%	4%	1%	5%	-2%
O=C(Oc1ccc2c3c(c(=O)oc2c1)CCC3)c1ccco1	13µM*	8%	17%	0%	13%	1%
Cc1ccc(S(=O)(=O)N2CCN(CC(=O)Nc3ccccc3C(=O)NC3CC3)CC2)cc1	3%	1%	-13%	0%	.	-1%
Nc1nc(-c2cccnc2)cc(-c2cc(-c3cccnc3)nc(N)n2)n1	.	.	.	.	1%[9.22 µM]	.
Cc1oc(-c2ccc(C(=O)Nc3cc(F)ccc3F)cc2)nc1COc1ccccc1	0%	.	.	.	.	.
CC(=O)NCc1cc(Cl)c2cccnc2c1O	-1%	.	.	1%	.	-3%
SMILES	FLuc counter	ELG1 genotoxic	ELG1 repair inh	Rab9 prom act	SMN2 splice up	NPC1 promoter act
Cc1ccc(-c2csc(NC(=O)c3ccc(F)cc3)c2C(=O)O)cc1	12µM*	-6%	?	4µM*	.	?
COc1ccc(OC)c(NC2=C(c3ccccc3)C(=O)c3ccccc32)c1	-20%	.	.	.	-29%	.
CCN1c2ccccc2-c2nc(SCC(=O)Nc3c(C)cc(C)cc3C)ncc2S1(=O)=O	3%	.	.	.	.	.
COc1ccccc1S(=O)(=O)Cc1ccc(C(=O)N2CCCC2)o1	1%	0%	1%	6%	8%	1%
CN(C)c1ccc(-n2cccc2/C=C/[N+](=O)[O-])cc1	-15%	-14%	?	-4%	-41%	-12%
COc1cccc(NC(=O)c2cnn(-c3ccccc3)c2-n2cccc2)c1	-17%	.	.	.	.	.
C=CCn1c(N/N=C/c2ccc(O)cc2)nc2ccccc2c1=O	2.4µM*	?	?	30%	-1%	-2%
Cc1ccn2cc(-c3ccc(Br)cc3)nc2c1	0.15µM*	?	?	0.56µM*	.	2.8µM*
O=[N+]([O-])c1ccc(N/N=C/c2ccc(OCc3cccc4ccccc34)cc2)nc1	2%	21µM*	?	-2%	-20%	21%
COc1ccc(N=c2oc3ccccc3cc2C(=O)Nc2ccccn2)cc1OC	24µM*	?	?	?	10%	?
COc1cc(OC)cc(C(=O)OCC(=O)c2cc(C)n(CC3CCCO3)c2C)c1 (stereo not given)	6.7µM*	8%	17%	18%	.	14%
OC1CCN(c2cc(-c3ccccc3)nc3cc(-c4ccc(F)cc4)nn23)CC1	1%	-15%	13µM*	-3%	-3%	-2%
C=CC[C@@H](CC(=O)OC(C)(C)C)C(=O)OC[C@H]1CCCN1C(=O)[C@@H](CC=C)CC(=O)N[C@H](CO)Cc1ccccc1	.	-6%	16µM*	.	.	.
Cc1nc2cccc([N+](=O)[O-])c2n1CCCN(C)C	.	.	.	.	2%[9.22 µM]	.
CCOc1ccc(OCC)c(NC(=O)c2csc3c2CCCC3)c1	1%	.	.	.	19%	.
CCCCn1cnc2c(SC)ncnc21	.	.	.	.	-9%[9.22 µM]	.
C[C@H](CO)N1C[C@H](C)[C@@H](CN(C)S(C)(=O)=O)Oc2c(NC(=O)Nc3ccc4c(c3)OCO4)cccc2C1=O	.	2%	20%	.	.	.
C/C(CCN1CCc2nc(-c3ccccc3)c(-c3ccccc3)cc2C1)=N\O[C@@H](C)c1cn([C@H](CO)Cc2ccccc2)nn1	4%	-5%	21µM*	-4%	-18%	-4%
COc1ccccc1Nc1nc(N)nc(CSc2nccn2C)n1	-11%	10%	?	17%	.	4%
C#CCn1c(S(=O)(=O)Cc2ccccc2Cl)nc(-c2ccccc2)c1-c1ccccc1	6%	-5%	1%	-5%	5.6µM*	-3%
COc1ccc2c(c1OC)C(=O)N(c1nccs1)C2	15µM*	18µM*	?	?	13µM*	?
c1ccc(CSCc2nc3ccccc3[nH]2)cc1	19µM*	?	?	2.5µM*	?	?
O=C(Cn1c(=O)n(Cc2ccco2)c(=O)c2sc3ccccc3c21)Nc1ccc(F)cc1F	5%	.	.	.	-7%	.
COc1ccc(CCNC(=O)c2ccccc2)cc1	?	8%	?	27%	.	26%

Screening results: PubChem BioAssay, National Center for Advancing Translational Sciences (NCATS)
